According to PubChem BioAssay AID1159580 (chemical genetic matrix, 2015):
The whole screen tested about 5,500 compounds, of which about 2,000 (36%) were called active. Not shown: some 18% with an inconclusive outcome. Rule as the data show it: active = normalized growth mostly below about 0.91 (no sharp cut-off); inconclusive = no clear call, values can overlap the other calls; inactive = mostly above about 0.92. Some of the results follow.

Experiment: chemical genetic growth profiling, strain panel (AID 1159580);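 also: tested at 20 µM; growth read once vehicle control cultures reached saturation at 30 °C; 1 = growth at the plate median or of vehicle wells; lower values mean less growth of the strain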
Conditions: S. cerevisiae deletion strains, growth OD

Measured: normalized growth

C[C@H]1C2Cc3ccc(O)cc3[C@]1(C)CCN2CC1CC1
inactive: locus YAL040C, strain CLN3, hits give low values 0.994 | locus YCL061C, strain MRC1 (second series), hits give low values 1.01 | locus YDR150W, strain NUM1, hits give low values 1 | locus YDR363W, strain ESC2, hits give low values 1.02 | locus YER002W, strain NOP16, hits give low values 0.988 | locus YGR078C, strain PAC10, hits give low values 1.01 | locus YGR229C, strain SMI1, hits give low values 1.05 | locus YNL153C, strain GIM3, hits give low values 1.02 | locus YNL175C, strain NOP13, hits give low values 1.02 | locus YNL197C, strain WHI3, hits give low values 1.02 | locus YNL224C, strain SQS1, hits give low values 1 | locus YNL322C, strain KRE1, hits give low values 1.02 | locus YOR083W, strain WHI5 (second series), hits give low values 1.04 | locus YPL055C, strain LGE1, hits give low values 1.02 | locus YPL241C, strain CIN2, hits give low values 1.01
